Bioassay records: PubChem BioAssay, National Center for Advancing Translational Sciences (NCATS)
Only some compounds are listed: those with a hit (about 13% of all), similar ones and a draw of the others.
FMDV antiviral – foot and mouth disease virus antiviral activity. FMDV antiviral cell-based qHTS. Potency, µM (series often up to 57.9 µM), actives largely listed as inhibitors. 410,000 compounds, 1.2% hits. AID 1159524; calls by dose curve; tested in HEK293T cells; also: read-out not given here; nearly all actives have a fitted effect of over 45% in size
Marburg entry inh – Marburg virus entry inhibition; Marburg virus pseudotyped entry inhibition, cell reporter; Potency, µM (doses to about 37.8 µM), most hits filed as inhibitors; 300,000 compounds, 1.8% hits; AID 540276; calls by dose curve; tested in HEK293 cells
Cycloheximide cs – counter-screen for Shiga toxin inhibitors: cycloheximide protein synthesis inhibition; cell reporter, cycloheximide protein synthesis inhibition counterscreen; max response, %; 300,000 compounds, 12% hits; AID 2314; in the data active = max response mostly above about 13%, no sharp cut-off; inactive = mostly below about 14%; also: read at 38.3 µM for the half of the compounds with a filed dose
HCV inhibitor – HCV inhibition. AID 651820. Huh7.5.1 HCVcc-Cre infection, luciferase reporter, 44 h. 340,000 compounds, 3.4% hits. Potency, µM (doses to about 41.8 µM), hits mostly inhibitors; active = well fitted inhibition curve with a large enough effect; inconclusive = small, poorly fitted or top-dose-only effect, or another doubt; inactive = no such curve, though single readings can be large or run the other way
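HCVcc-Cre virus at an moi near 0.5 was added right after compound to cells cultured 4 h from seeding (1,000 cells/well). Luciferase activity was determined 44 h later, 15 min after substrate addition at RT.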
Lassa entry inh – blocks Lassa virus binding to or entry into cells. 300,000 compounds, 1.2% hits. Potency, µM (series often up to 37.9 µM), actives largely listed as inhibitors. Lassa virus pseudotype entry inhibition, cell reporter; calls by dose curve; tested in HEK293 cells; also: nearly all actives have a fitted effect of over 50% in size
Shiga inhibitor – inhibitors of Shiga toxin in Vero cells. 290,000 compounds, 9.2% hits. Vero cells, Shiga toxin protein synthesis inhibition reporter. inhibition, % at 38.7 µM; in the data active = inhibition mostly above about 28%, no sharp cut-off; inactive = mostly below about 43%
A number is an active result; – = inactive; ? = inconclusive; · = no result given; + = active, no number; ! = not active in a repeat.

SMILES	FMDV antiviral	Marburg entry inh	Cycloheximide cs	HCV inhibitor	Lassa entry inh	Shiga inhibitor
CN(C)C=Nc1ncc2c3ccccc3n(CCN(C)C)c2c1C#N	–	11.2µM	–	–	–	–
CN(C)c1ccc(-c2nc3cnccn3c2Nc2cccc(C(F)(F)F)c2)cc1	–	–	·	·	–	·
Cc1ccc(OC(C)C(=O)Nc2ccc(C)c(S(=O)(=O)Nc3ccc(C)cc3C)c2)cc1 (stereo unspecified)	–	?	–	?	16µM	–
O=C(NCc1cccc(Cl)c1)c1cnn2c1NC(c1ccco1)CC2C(F)(F)F (stereo unspecified)	?	?	–	?	–	–
CC1(c2ccccc2)NC(=O)N(CC(=O)N2CCOCC2)C1=O (stereo unspecified)	–	–	–	–	–	–
O=C(c1ccc(-c2cccc(Cl)c2Cl)o1)N1CCOCC1	–	?	37	–	?	133
O=C(CSc1n[nH]c(-c2cccs2)n1)N1CCOCC1	–	?	·	–	–	·
CCN1CCN(c2ccc(NC(=O)c3cccc(N4CCCC4=O)c3)cc2)CC1	–	–	25	–	–	–
Clc1cccc(-c2ccc3nccn3c2)c1Cl	–	·	·	·	·	·
Cc1cccc(NC(=S)N/N=C(\c2ccccc2)C(C)C)c1	–	–	26	?	?	55
COC(=O)C1=C(C)N=C2SC(C#N)=C(N)N2C1c1ccc(OC)cc1 (stereo unspecified)	–	–	–	–	–	–
NC(=O)c1cc(C(=O)Cc2ccc(Cl)cc2)c[nH]1	–	–	23	–	–	40
CC(=O)N1c2ccc(C)cc2C(c2ccccc2)CC1C (stereo unspecified)	–	6.3µM	–	–	?	–
O=C(Nc1nc(-c2ccccc2)cs1)c1ccco1	–	–	89	–	–	122
O=C(COCc1cc(-c2ccc(F)cc2)on1)Nc1cc(Cl)ccc1O	–	–	·	·	–	·
S=C(Nc1ccccc1)c1ccccn1	–	?	47	–	?	80
CCOC(=O)CN1C(=O)C(Sc2n[nH]c(-c3ccc(C)cc3)n2)CCc2ccccc21 (stereo unspecified)	28.2µM	?	–	?	?	–
O=C1CC[C@@H](C(=O)N2CSC[C@H]2C(=O)O)N1	–	·	–	–	·	–
COc1ccc(F)cc1-c1cc(C(=O)Nc2ccc(C)c(NS(C)(=O)=O)c2)[nH]n1	35µM	·	·	·	·	·
Cc1cccc(/C=N/NC(=O)c2cccc([N+](=O)[O-])c2)n1	–	–	–	–	–	–
COCCN1CCN(C(=O)c2cc(COc3cncc(Cl)c3)on2)CC1	–	?	–	–	–	–
COc1ccc(/C=N/NC(=O)CCCCCNC(=O)c2ccccc2)cc1	–	–	–	–	–	–
O=C(c1ccccc1)c1ccc(Sc2ccc([N+](=O)[O-])cc2)cc1	–	·	–	?	·	–
CCOc1c(Br)cc(/C=N\NC(=O)c2ccccc2)cc1OC	–	?	32.0	?	–	+
CC(C)(C)c1ccc(/C=C/C(=O)N2CCCCC2)cc1	–	·	51	–	·	81
SMILES	FMDV antiviral	Marburg entry inh	Cycloheximide cs	HCV inhibitor	Lassa entry inh	Shiga inhibitor
Cc1[nH]c2ccccc2c1/C=N\NC(=O)c1ccco1	–	·	30	–	·	57
CCS(=O)(=O)C(C)(CCl)C(=O)Nc1ccc(C(=O)OC)cc1 (stereo unspecified)	–	?	–	–	–	–
COc1ccc(CN2C(=O)NC(=O)/C(=C\c3ccco3)C2=O)cc1	–	–	–	–	–	–
COCCN(C(=O)C(C)C)c1nnc(-c2ccc(C)cc2)s1	–	?	–	–	–	83.2
N#Cc1ccccc1CSc1nc2ncc(Br)cc2[nH]1	–	–	–	?	·	–
CCCCN(C(=O)c1cccc(S(=O)(=O)N(CC)c2ccccc2)c1)c1c(N)n(CCCC)c(=O)[nH]c1=O	–	·	·	–	·	·
CCOC(=O)c1ccc(NC(=S)N(CCCN2CCCC(C)C2)Cc2ccco2)cc1 (stereo unspecified)	–	?	–	10µM	?	–
COC(=O)C1=CN(c2ccc(OC)cc2)C=C(C(=O)OC)C1c1ccc(C)c([N+](=O)[O-])c1	?	?	–	?	?	–
Cn1ncc([N+](=O)[O-])c1C(=O)Nc1ccc(-c2nc3ccccc3[nH]2)cc1	·	–	42	?	?	48
O=C(CN1CC(=O)Oc2ccccc21)OCC(=O)c1ccccc1	·	–	–	–	–	–
COc1cc(CCCN2C(=O)C(=O)NC[C@@H]2Cc2ccc(O)cc2)cc(OC)c1OC	–	·	–	–	·	–
CNc1nc(C)c(C(=O)c2ccc(Cl)cc2)s1	–	?	–	?	–	–
COC(=O)c1ccc2nc(NC(=O)C(C)C)sc2c1	–	?	51.9	–	?	97.9
COc1ccc(-c2cc(C(=O)N/N=C/c3sccc3C)c3ccccc3n2)c(OC)c1	–	5µM	–	?	3.2µM	–
COC(=O)c1cccc(NC(=O)Nc2ccccc2OC)c1	–	?	23.1	–	–	43.4
COc1cc(/C=N/Nc2nc3ccccc3o2)cc(OC)c1O	–	–	–	?	–	–
N#Cc1ccsc1NC(=O)COC(=O)c1cc2ccccc2cc1O	–	–	31	?	–	84
CCc1cccc(NC(=O)Nc2ccc3c(c2)OCO3)c1	–	?	28.7	–	–	46.6
CC1(C)N=C(SCC(=O)Nc2ccc(Cl)cc2)C(c2ccc(Cl)cc2)=N1	22.4µM	–	–	12.6µM	–	–
c1ccc(Nc2nc3ccccc3o2)cc1	–	–	33	·	–	119
COc1ccc(C#Cc2cccc(-c3nc(C(=O)NCCCN4CCOCC4)cc4c3[C@H](CCO)N(S(=O)C(C)(C)C)C4)c2)cc1OC (stereo partly specified)	–	·	·	·	·	·
Cn1c(Oc2ccc(F)cc2)nc2c1c(=O)n(Cc1ccccc1Cl)c(=O)n2C	18µM	?	·	·	?	·
CC(C)c1ccc(NCCC(=O)c2cccs2)cc1	–	?	60	–	–	140
CCN(CC)Cc1ccc(Nc2nccc(-c3cnn4ncccc34)n2)cc1	·	·	·	·	0.04µM	·
CC1CCN(C(=O)/C=C/c2ccc(C(C)(C)C)cc2)CC1	–	–	39	–	?	21
SMILES	FMDV antiviral	Marburg entry inh	Cycloheximide cs	HCV inhibitor	Lassa entry inh	Shiga inhibitor
Cc1n[nH]c(C)c1Sc1ccccc1N	–	–	–	–	–	–
O=C(CCCCn1c(=O)c2ccccc2n(Cc2ccc(Cl)cc2)c1=O)NCc1ccco1	?	?	–	12.6µM!	?	–
Cc1ccc2nc(-c3ccc(SCC(=O)N4CCc5ccccc54)nc3)[nH]c2c1	–	–	56.4	?	?	120.9
Cc1cc(N2CCN(c3ccccc3F)CC2)nc2cc(O)ccc12	–	?	25.0	–	–	94.6
COC(=O)c1cccc(NC(=O)Nc2ccc(Cl)c(Cl)c2)c1	–	–	38.2	·	–	58.6
COc1cccc(-n2cc(C(=O)Oc3cccc(C(F)(F)F)c3)c3ccccc3c2=O)c1	–	·	·	·	–	·
